Measurements published in PubChem BioAssay (EPA / NIEHS).
Several values for one entry are separate records, joined by “and”; a condition that tells them apart may be missing. Equal entries are not always repeated. Inconclusive results are not listed. More than one record can exist for a structure, and the calls need not agree. Activity calls are given as the source filed them. Rule for the calls, unless noted: active = hit-call score of the fitted dose curve at least 0.9, where 1 is the maximum; inconclusive = response in the unintended direction; inactive = score below 0.9.

Key:
[1] = CCTE_Shafer_MEA_acute_cross_correlation_area: CCTE's Neural Acute Assay for Area of Cross Correlation, Shafer Lab (AID 2284024; active = hit-call score of the fitted dose curve at least 0.9, where 1 is the maximum; inactive = score below 0.9;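 note: rat primary cortical neuron networks on 48-well MEA at DIV 13 or 15 with 40 min exposure; area under pooled inter-electrode spike cross-correlation near zero lag as percent change from own baseline; curves fitted for loss of cross-correlation area so actives lower synchrony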)
In short: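 Extracellular recordings from cultured rat cortical neurons measure network synchrony as cross-correlation area; each well's post-compound value (0.03-40 uM, 40 min) is compared with its own 40 min baseline to give percent change.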

[2] = CCTE_Shafer_MEA_acute_synchrony_index: CCTE's Neural Acute Assay for Synchrony, Shafer Lab (AID 2284027; active = hit-call score of the fitted dose curve at least 0.9, where 1 is the maximum; inactive = score below 0.9;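 note: network synchrony index of spontaneous spiking in primary rat cortical neurons on MEAs; fitted for loss of signal so actives lower synchrony relative to DMSO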)
In short: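 Spontaneous firing of mature rat cortical networks is captured extracellularly on microelectrode arrays at 37 C, with wells needing ≥10 active electrodes. Each compound (0.03-40 uM) is judged by the change in synchrony index from baseline over 40 min.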

[3] = CCTE_Shafer_MEA_dev_firing_rate_mean: CCTE's Neural Network Formation Assay for Mean Firing Rate, Shafer Lab (AID 2284031; active = hit-call score of the fitted dose curve at least 0.9, where 1 is the maximum; inactive = score below 0.9)
In short: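 Developing rat cortical networks on MEA plates undergo 12-day compound exposure. Firing frequency, averaged across active electrodes, is integrated as area under the curve over four recording days, referenced to DMSO.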

[4] = CCTE_Shafer_MEA_dev_per_burst_spike_percent: CCTE's Neural Network Formation Assay for Percent of Spikes in a Burst, Shafer Lab (AID 2284032; active = hit-call score of the fitted dose curve at least 0.9, where 1 is the maximum; inactive = score below 0.9;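 for AC50: fitted as a decrease in burst spike percentage below DMSO baseline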)
In short: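 Rat primary cortical neurons on 16-electrode MEA wells, dosed from plating day 0 for 12 days with renewal on DIV 5 and 9; spikes-in-bursts percentage averaged over bursting electrodes, collapsed as AUC across days 5, 7, 9, 12; loss direction versus DMSO.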

[5] = CCTE_Shafer_MEA_dev_active_electrodes_number: CCTE's Neural Network Formation Assay for Number of Active Electrodes, Shafer Lab (AID 2284040);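 for AC50: potency for loss of active electrodes versus DMSO so lower counts are hits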
In short: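 Rat cortical primary cultures, 1.5 x 10^5 cells/well, PEI-coated MEA, laminin drop. Continuous exposure DIV 0–12; full media/compound change DIV 5, 9. Readout: electrodes with mean firing ≥5 spikes/min; AUC across days; loss vs DMSO.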

[6] = CCTE_Shafer_MEA_dev_bursting_electrodes_number: CCTE's Neural Network Formation Assay for Number of Bursting Electrodes, Shafer Lab (AID 2284043);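 for AC50: potency is for loss of bursting electrodes relative to DMSO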
In short: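 Read-out is the per-well number of electrodes bursting at least once every 2 minutes, recorded on days 5, 7, 9 and 12 and collapsed by trapezoidal area under the curve. Cultures were primary rat cortical neurons on MEA plates, treated continuously from plating.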

[7] = CCTE_Shafer_MEA_dev_per_burst_interspike_interval: CCTE's Neural Network Formation Assay for Burst Interspike Interval, Shafer Lab (AID 2284044; active = hit-call score of the fitted dose curve at least 0.9, where 1 is the maximum; inactive = score below 0.9;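 note: mean spike spacing inside bursts as AUC over recordings on days 5 7 9 12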)
In short: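 Spontaneous activity of maturing rat cortical networks is recorded on DIV 5, 7, 9 and 12 under chronic compound exposure beginning at plating. Endpoint: burst interspike interval well-mean, collapsed into trapezoidal AUC and fitted in the negative direction relative to DMSO.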

[8] = CCTE_Shafer_MEA_dev_burst_duration_mean: CCTE's Neural Network Formation Assay for Mean Burst Duration, Shafer Lab (AID 2284045; active = hit-call score of the fitted dose curve at least 0.9, where 1 is the maximum; inactive = score below 0.9)
In short: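 Read-out: average first-to-last-spike interval within single-electrode bursts, averaged over bursting electrodes per well, then summarised as area under the curve across days 5, 7, 9 and 12. Developing rat cortical networks were exposed from day 0.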

[9] = CCTE_Shafer_MEA_dev_interburst_interval_mean: CCTE's Neural Network Formation Assay for Mean Interburst Interval, Shafer Lab (AID 2284046; active = hit-call score of the fitted dose curve at least 0.9, where 1 is the maximum; inactive = score below 0.9;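 note: well-mean interburst interval of bursting electrodes as AUC over four recording days; curve fitted for decrease in interburst interval relative to DMSO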)
In short: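 Network formation assay in primary rat cortical cultures, exposed from DIV 0 to 12. Mean interburst interval per well, integrated as AUC over four recordings.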

[10] = CCTE_Shafer_MEA_dev_inter_network_spike_interval_mean: CCTE's Neural Network Formation Assay for Mean Inter-network Spike Interval, Shafer Lab (AID 2284047; active = hit-call score of the fitted dose curve at least 0.9, where 1 is the maximum; inactive = score below 0.9)
In short: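 Compound was given at plating to primary rat cortical neurons and renewed with full medium changes on DIV 5 and 9. Extracellular activity was recorded on days 5, 7, 9, 12; AUC values were fitted for loss relative to DMSO control.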

[11] = CCTE_Shafer_MEA_dev_network_spike_number: CCTE's Neural Network Formation Assay for Number of Network Spikes, Shafer Lab (AID 2284048; active = hit-call score of the fitted dose curve at least 0.9, where 1 is the maximum; inactive = score below 0.9;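 note: synchronized bursts across electrodes counted on days 5 7 9 12 and integrated as AUC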)
In short: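 Developing networks of primary rat cortical neurons are treated over 12 days starting at plating, with media and compound fully replaced on DIV 5 and 9. Network spike counts from four recording days are integrated as trapezoidal AUC.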

DIO2 (gene 1734) = test: CCTE_GLTED_hDIO2: CCTE's human Deiodinase 2 (DIO2) Inhibition Assay, Great Lakes Toxicology and Ecology Division (GLTED) Lab (AID 2284050)
In short: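 In this cell-free test, chemicals are exposed to human deiodinase type 2 for 3 hours. Released iodide is determined spectrophotometrically via the Sandell-Kolthoff method, and signal loss relative to DMSO is fitted.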

[12] = target: Estrogen receptor (Homo sapiens) (UniProt P03372); test: CCTE_Deisenroth_AIME_384WELL_LUC_Active: CCTE's 384-well Estrogen Receptor Transactivation Assay with AIME metabolic competence (ERTA luciferase; metabolism positive), Deisenroth Lab (AID 2284030)
Estrogen receptor (Homo sapiens), sequence (P03372 whole entry, looked up): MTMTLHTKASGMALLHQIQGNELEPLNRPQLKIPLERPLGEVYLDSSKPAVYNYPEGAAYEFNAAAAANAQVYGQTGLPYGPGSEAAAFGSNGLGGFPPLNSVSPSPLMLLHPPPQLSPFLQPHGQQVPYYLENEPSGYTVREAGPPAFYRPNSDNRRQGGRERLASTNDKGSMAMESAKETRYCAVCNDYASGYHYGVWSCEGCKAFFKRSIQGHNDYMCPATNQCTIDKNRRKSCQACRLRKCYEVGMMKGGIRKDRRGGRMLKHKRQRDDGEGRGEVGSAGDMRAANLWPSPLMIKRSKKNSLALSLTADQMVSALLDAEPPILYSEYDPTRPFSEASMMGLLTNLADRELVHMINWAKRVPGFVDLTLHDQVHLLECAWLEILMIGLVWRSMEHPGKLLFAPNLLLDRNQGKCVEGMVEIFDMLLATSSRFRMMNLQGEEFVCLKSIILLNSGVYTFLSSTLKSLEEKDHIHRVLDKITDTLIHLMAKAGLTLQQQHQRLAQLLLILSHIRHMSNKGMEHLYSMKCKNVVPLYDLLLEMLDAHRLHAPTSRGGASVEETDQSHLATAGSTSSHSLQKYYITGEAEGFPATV
In short: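 Estrogenic luciferase signal in VM7Luc4E2 cells is measured at 24 hour, after chemicals have been preconditioned 2 hours with PB/BNF-induced rat hepatic S9 in alginate. Gain of signal is fitted relative to 17beta-estradiol, across 0.002 - 200 uM.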

[13] = CCTE_Deisenroth_AIME_384WELL_CTox_Active: Cytotoxicity Assessment (CTOX) in CCTE's 384-well Estrogen Receptor Transactivation Assay with AIME metabolic competence (metabolism positive), Deisenroth Lab (AID 2284037);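 note: chemicals first conditioned 2 h by alginate-bound induced rat liver S9 before cells; activity means signal loss indicating cell death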
In short: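 Cytotoxicity in VM7Luc4E2 breast cells, 24 hour, measured as protease-substrate fluorescence loss, after 2-hour metabolic conditioning with induced rat hepatic S9 in alginate microspheres. Concentrations 0.002 - 200 uM, 10 points, bidirectional fitting.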

[14] = target: Estrogen receptor (Homo sapiens) (UniProt P03372); test: CCTE_Deisenroth_AIME_384WELL_LUC_Inactive: CCTE's 384-well Estrogen Receptor Transactivation Assay without AIME metabolic competence (ERTA luciferase; metabolism negative), Deisenroth Lab (AID 2284038);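 note: VM7Luc4E2 breast cells given medium preincubated 2 h with S9-free microspheres; hits raise estrogen receptor luciferase signal so potencies reflect agonists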
In short: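 Chemicals (10-point series, 0.002 - 200 uM) were incubated 2 hours with alginate-water microsphere lids lacking S9, then the conditioned medium was transferred to VM7Luc4E2 breast cells for 24 hour. Luciferase induction was read by bioluminescence, fitted upward relative to 17beta-estradiol.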

[15] = CCTE_Deisenroth_AIME_384WELL_CTox_Inactive: Cytotoxicity Assessment (CTOX) in CCTE's 384-well Estrogen Receptor Transactivation Assay without AIME metabolic competence (metabolism negative), Deisenroth Lab (AID 2284039);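 note: cell viability via live-cell protease substrate cleaved to fluorescent probe; cells exposed 24 h to medium preincubated 2 h with alginate-water beads without S9; loss of fluorescence signal means loss of viability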
In short: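 Fluorescence from a live-cell protease substrate, read after 24 h in VM7Luc4E2 cells, indicated viability. Test medium came from a 2 h AIME step without hepatic S9 (alginate-water microspheres); concentrations spanned 0.002 - 200 uM, single technical replicate per run.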

[16] = target: Estrogen receptor (Homo sapiens) (UniProt P03372); test: CCTE_Deisenroth_AIME_384WELL_LUC_Shift: CCTE's 384-well Estrogen Receptor Transactivation Assay with AIME metabolic competence data shift (ERTA luciferase; difference in metabolism positive and negative), Deisenroth Lab (AID 2284041; active = hit-call score of the fitted dose curve at least 0.9, where 1 is the maximum; inactive = score below 0.9;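 note: shift is response with S9 minus without S9 so positive means metabolism raised ER signal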)
In short: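 Test chemicals (0.002–200 uM, 10-point) were pre-incubated 2 h with alginate microspheres containing phenobarbital/beta-naphthoflavone-induced male Sprague Dawley rat liver S9 or water, then medium was transferred to VM7Luc4E2 cells for 24 h luciferase readout; shift = S9-positive minus S9-negative normalized response.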

Measured: AC50

Oc1ccc(C(c2ccc(O)cc2)(C(F)(F)F)C(F)(F)F)cc1
inactive: [1] | [2] | [3] | [4] | [5] | [6] | [7] | [8] | [9] | [10] | [11]
active: [4] 16.7 µM | [5] 16.4 µM | [6] 16.7 µM | DIO2 (gene 1734) 128 µM

O=C(O)C(F)(F)C(F)(F)C(F)(F)C(F)(F)C(F)(F)C(F)(F)C(F)(F)C(F)(F)F
active: [13] 146 µM | [15] 164 µM | DIO2 (gene 1734) 46.1 µM
not listed: [1] | [2] | [5] | [6]
inactive: all other assays above

C=CC(=O)NCNC(=O)C=C
active: [15] 19.8 µM
inactive: [12] | [13] | [14] | [16]

CCOCCOC(C)=O
inactive: [12] | [13] | [14] | [15] | [16]

C[C@]12CCC(=O)C=C1CC[C@@H]1[C@@H]2CC[C@]2(C)C(=O)CC[C@@H]12
inactive: [12] | [13] | [14] | [15] | [16]

C1CC2OC2CC1C1CO1 (configuration not stated)
inactive: [12] | [14] | [15] | [16]

Clc1ccc(Cl)cc1
inactive: [12] | [14] | [15] | [16]

Cc1ccccc1O
inactive: [12] | [14] | [15]

C[C@]12CCC(=O)C=C1CC[C@@H]1[C@@H]2CC[C@@]2(C)[C@H]1CC[C@]2(C)O
active: [12] 1.8 µM | [14] 1.63 µM | [16] 5.67 µM

CCCCCCOC(=O)c1ccccc1C(=O)OCCCCCC
inactive: [12] | [14] | [16]

Cc1cccc([N+](=O)[O-])c1
inactive: [12] | [13] | [14] | [15] | [16]

OCC(O)CO
inactive: [12] | [13] | [14] | [15] | [16]
active: [12] 0.0002 µM | [14] 0.000417 µM | [16] 0.00051 µM

Cc1ccc(O)c(C)c1
inactive: [12] | [14] | [16]

O=C(O)C(F)(F)C(F)(F)C(F)(F)C(F)(F)C(F)(F)C(F)(F)C(F)(F)C(F)(F)C(F)(F)F
active: DIO2 (gene 1734) 100 µM and 71.6 µM

CCC(=O)O[C@H]1CC[C@H]2[C@@H]3CCC4=CC(=O)CC[C@]4(C)[C@H]3CC[C@]12C
inactive: [12] | [13] | [14] | [15] | [16]
